Data on nine molecules can be found in PubChem BioAssay (NCI).

Assay [1] is described as follows: NCI Yeast Anticancer Drug Screen. Data for the rad50 strain (AID 155).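 Further: 0% = growth of vehicle-only cultures of the same strain.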 The following applies: S. cerevisiae rad50 strain growth inhibition, stronger effect = higher value. The essentials: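 Cells are treated with compound, grown, and their growth is then scored against vehicle-only cultures of the same repair-deficient yeast strain.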
A short description of assay [2]: NCI Yeast Anticancer Drug Screen. Data for the mec2-1 strain (AID 157). The following applies: S. cerevisiae mec2-1 strain, stronger effect = higher value. The method, boiled down:
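Growth inhibition is read against vehicle-treated controls after compound exposure of the mec2-1 yeast strain, which is defective in DNA damage repair or cell cycle control.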

Assay [3] can be described thus: NCI Yeast Anticancer Drug Screen. Data for the sgs1 mgt1 strain (AID 161).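 Further: 0% = growth of cultures given vehicle only.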 The following applies: S. cerevisiae sgs1 mgt1 strain, stronger effect = higher value. The method, boiled down:
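Percent growth inhibition was derived by comparing compound-exposed mutant yeast with vehicle-exposed cultures. The strain carries alterations in DNA damage repair.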

The nature of assay [4]: NCI Yeast Anticancer Drug Screen. Data for the bub3 strain (AID 167). To be noted: S. cerevisiae bub3 mutant strain, stronger effect = higher value. The method, boiled down: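 Part of a panel of yeast mutants defective in DNA damage repair or cell cycle regulation. Each strain is grown with compound, and inhibition is calculated relative to solvent-treated cultures.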
Assay [5] is described as follows: NCI Yeast Anticancer Drug Screen. Data for the cln2 rad14 strain (AID 165).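 Further: 0% = growth equal to vehicle treated cultures.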 To be noted: S. cerevisiae cln2 rad14 strain, stronger effect = higher value. The essentials:
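Growth inhibition, relative to vehicle-treated controls, is the read-out. The test organism is a yeast strain with defined genetic alterations, cln2 rad14.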

Assay [6] in a line: NCI Yeast Anticancer Drug Screen. Data for the mlh1 rad18 strain (AID 175). The following applies: S. cerevisiae mlh1 rad18 strain growth inhibition, stronger effect = higher value. The essentials: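 Cells of a genetically altered yeast strain, deficient in DNA damage repair, were treated with compound. Their growth was then compared with that of vehicle-treated cultures to give inhibition.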

[7] abbreviates: at 5.0 µM (retest, dose inferred, filed as 0.5).
Setting [8] is: at 50.0 µM (retest, dose inferred, filed as 5.0).

Several values for one entry are separate records, joined by “and”; a condition that tells them apart may be missing. Equal entries are not always repeated. About 79,000 compounds went through this panel and 15% of them were active in at least one assay; those are over-represented in the sample as a whole. Where a structure was tested more than once in an assay, its records may differ in their call. Activity calls are given as the source filed them. No stated cut-off is given here; in the data, active means growth inhibition above about 70%; inactive means the rest.

For the molecule `CC(C)C(N)C(=O)NC(C(=O)NC(C(=O)O)C(C)C)C(C)C` (stereo unspecified), the growth inhibition in assay [1] (at 50.0 µM) was -1.6% (inactive) [middle of 6 runs]; in assay [2] (at 50.0 µM) it was 6.8% (inactive) [middle of 6 runs]; in assay [3] (at 50.0 µM), 3.35% (inactive) [middle of 6 runs]; in assay [4] (at 50.0 µM), 6.2% (inactive) [middle of 6 runs].

As for `OCC(O)C(O)C(O)C(O)C(/C=N/Nc1ccccc1)=N/Nc1ccccc1` (stereo unspecified), the growth inhibition in assay [1] (setting [7]) was -19% (inactive); in assay [1] (setting [8]) it was 91% (active); in assay [2] (setting [7]) it was -5% (inactive); in assay [2] (setting [8]), 61% (inactive); in assay [3] (setting [7]), -39% (inactive); in assay [3] (setting [8]), 30% (inactive). For the same molecule, the growth inhibition in assay [5] (setting [7]) was 2% (inactive); in assay [5] (setting [8]), 82% (active); in assay [4] (setting [7]) it was -3% (inactive); in assay [4] (setting [8]), 54% (inactive); in assay [6] (setting [7]), 8% (inactive); in assay [6] (setting [8]), 86% (active).

Consider `COC1C(O)C(C)OC(OC2C(Oc3cccc4c(O)c5c(=O)oc6ccc(C)c7c(=O)oc(c34)c5c67)OC(C)C3O[C@H](c4ccccc4)OC32)C1O` (stereo partly specified), for which the growth inhibition in assay [1] (setting [7]) is 82% (active); in assay [1] (setting [8]), 96% (active); in assay [1] (at 50.0 µM) it was 86.5% (active); in assay [3] (setting [7]), 73% (active); in assay [3] (setting [8]), 96% (active); in assay [3] (at 50.0 µM), 91% (active). Further, the growth inhibition is 59% (inactive) in assay [5] (setting [7]); 96% (active) in assay [5] (setting [8]); 88.3% (active) in assay [5] (at 50.0 µM); 74% (active) in assay [4] (setting [7]); 95% (active) in assay [4] (setting [8]); 89.6% (active) in assay [4] (at 50.0 µM). Moreover, the growth inhibition in assay [6] (setting [7]) was 77% (active); in assay [6] (setting [8]), 93% (active); in assay [6] (at 50.0 µM), 77.3% (active).

`CC1(C)OC2C(O)C(O)C3OC(C)(C)OC3C2O1` (stereo unspecified): the growth inhibition was -13% (inactive) in assay [2] (setting [7]); 2% (inactive) in assay [2] (setting [8]); 9.35% (inactive) and -8.1% (inactive) in assay [2] (at 50.0 µM); -6% (inactive) in assay [3] (setting [7]); 2% (inactive) in assay [3] (setting [8]); 14.4% (inactive) and 6.4% (inactive) in assay [3] (at 50.0 µM). For the same molecule, the growth inhibition was -1% (inactive) in assay [5] (setting [7]); 0% (inactive) in assay [5] (setting [8]); 74.1% (active) and -2.4% (inactive) in assay [5] (at 50.0 µM); 2% (inactive) in assay [4] (setting [7]); 2% (inactive) in assay [4] (setting [8]); 61% (inactive) and 15.4% (inactive) in assay [4] (at 50.0 µM). In addition, the growth inhibition in assay [6] (setting [7]) is 25% (inactive); in assay [6] (setting [8]), 15% (inactive); in assay [6] (at 50.0 µM), 44% (inactive) and 9.25% (inactive).

Regarding `COC1OC2COC(c3ccccc3)OC2C2OC12` (stereo unspecified), the growth inhibition in assay [1] (at 50.0 µM) was -7.7% (inactive) [middle of 4 runs]; in assay [2] (at 50.0 µM) it was -2.5% (inactive) [middle of 4 runs]; in assay [5] (at 50.0 µM), 3.15% (inactive) [middle of 4 runs]; in assay [4] (at 50.0 µM), -4.2% (inactive) [middle of 4 runs]; in assay [6] (at 50.0 µM), -12.8% (inactive) [middle of 4 runs].

With `CCOC(=O)C(CN)(c1ccccc1)c1ccccc1`, the growth inhibition is -4% (inactive) in assay [2] (setting [7]); 8% (inactive) in assay [2] (setting [8]); -5.4% (inactive) in assay [2] (at 50.0 µM); -4% (inactive) in assay [3] (setting [7]); -13% (inactive) in assay [3] (setting [8]); 5.35% (inactive) in assay [3] (at 50.0 µM). In addition, the growth inhibition is 2% (inactive) in assay [5] (setting [7]); -12% (inactive) in assay [5] (setting [8]); 43.8% (inactive) in assay [5] (at 50.0 µM); -7% (inactive) in assay [6] (setting [7]); -10% (inactive) in assay [6] (setting [8]); 17.1% (inactive) in assay [6] (at 50.0 µM).

With `COc1cc2c(cc1O)CC[n+]1cc3c(OC)c(OC)ccc3cc1-2`, the growth inhibition in assay [1] (at 50.0 µM) is -56% (inactive) and 3.1% (inactive) and -3% (inactive); in assay [2] (at 50.0 µM), -20% (inactive) and -15.3% (inactive) and 0.25% (inactive); in assay [3] (at 50.0 µM) it was -20.8% (inactive) and 0.8% (inactive) and 20.3% (inactive); in assay [5] (at 50.0 µM) it was 9.65% (inactive) and 5.15% (inactive) and -13.2% (inactive); in assay [4] (at 50.0 µM) it was -15.4% (inactive) and -3.15% (inactive) and 15.6% (inactive); in assay [6] (at 50.0 µM), -11.1% (inactive) and -69.1% (inactive) and 0% (inactive).

For `CCOC(=O)c1c[nH]c2cc(C(F)(F)F)ccc2c1=O`, the growth inhibition in assay [2] (setting [7]) was 74% (active); in assay [2] (setting [8]), 96% (active); in assay [2] (at 50.0 µM) it was -0.25% (inactive); in assay [3] (setting [7]), -23% (inactive); in assay [3] (setting [8]), -11% (inactive); in assay [3] (at 50.0 µM), 26.3% (inactive). Moreover, the growth inhibition in assay [5] (setting [7]) is 9% (inactive); in assay [5] (setting [8]), 24% (inactive); in assay [5] (at 50.0 µM), 9.15% (inactive); in assay [4] (setting [7]) it was 22% (inactive); in assay [4] (setting [8]), 2% (inactive); in assay [4] (at 50.0 µM), 69.9% (inactive). The growth inhibition is 56% (inactive) in assay [6] (setting [7]), 99% (active) in assay [6] (setting [8]) and 1.5% (inactive) in assay [6] (at 50.0 µM).

`O=C(NNc1ccnc2cc(Cl)ccc12)/C(=C/c1ccc2c(c1)OCO2)NC(=O)c1ccccc1`: the growth inhibition was -18% (inactive) in assay [2] (setting [7]); 46% (inactive) in assay [2] (setting [8]); 77.3% (active) in assay [2] (at 50.0 µM); -4% (inactive) in assay [3] (setting [7]); 47% (inactive) in assay [3] (setting [8]); 86.8% (active) in assay [3] (at 50.0 µM). Further, the growth inhibition in assay [5] (setting [7]) is 2% (inactive); in assay [5] (setting [8]) it was 64% (inactive); in assay [5] (at 50.0 µM) it was 79.7% (active); in assay [6] (setting [7]) it was -2% (inactive); in assay [6] (setting [8]) it was 71% (active); in assay [6] (at 50.0 µM), 93.1% (active).
